# About 14,000 (4.5%) of roughly 310,000 compounds showed an effect of 50% or more. The effect is printed as a negative number. The entries come from a sample that favours strong results as a whole.
# Target: human ether-à-go-go-related gene (hERG) potassium channel (human, UniProt Q12809)
# Assay: primary screen, population patch clamp on CHO cells stably expressing hERG; higher = less effect of the substance
# 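Further: peak tail current of the secondary pulse compared with the same well before compound.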
# Sequence of human ether-à-go-go-related gene (hERG) potassium channel (Q12809 whole entry, looked up): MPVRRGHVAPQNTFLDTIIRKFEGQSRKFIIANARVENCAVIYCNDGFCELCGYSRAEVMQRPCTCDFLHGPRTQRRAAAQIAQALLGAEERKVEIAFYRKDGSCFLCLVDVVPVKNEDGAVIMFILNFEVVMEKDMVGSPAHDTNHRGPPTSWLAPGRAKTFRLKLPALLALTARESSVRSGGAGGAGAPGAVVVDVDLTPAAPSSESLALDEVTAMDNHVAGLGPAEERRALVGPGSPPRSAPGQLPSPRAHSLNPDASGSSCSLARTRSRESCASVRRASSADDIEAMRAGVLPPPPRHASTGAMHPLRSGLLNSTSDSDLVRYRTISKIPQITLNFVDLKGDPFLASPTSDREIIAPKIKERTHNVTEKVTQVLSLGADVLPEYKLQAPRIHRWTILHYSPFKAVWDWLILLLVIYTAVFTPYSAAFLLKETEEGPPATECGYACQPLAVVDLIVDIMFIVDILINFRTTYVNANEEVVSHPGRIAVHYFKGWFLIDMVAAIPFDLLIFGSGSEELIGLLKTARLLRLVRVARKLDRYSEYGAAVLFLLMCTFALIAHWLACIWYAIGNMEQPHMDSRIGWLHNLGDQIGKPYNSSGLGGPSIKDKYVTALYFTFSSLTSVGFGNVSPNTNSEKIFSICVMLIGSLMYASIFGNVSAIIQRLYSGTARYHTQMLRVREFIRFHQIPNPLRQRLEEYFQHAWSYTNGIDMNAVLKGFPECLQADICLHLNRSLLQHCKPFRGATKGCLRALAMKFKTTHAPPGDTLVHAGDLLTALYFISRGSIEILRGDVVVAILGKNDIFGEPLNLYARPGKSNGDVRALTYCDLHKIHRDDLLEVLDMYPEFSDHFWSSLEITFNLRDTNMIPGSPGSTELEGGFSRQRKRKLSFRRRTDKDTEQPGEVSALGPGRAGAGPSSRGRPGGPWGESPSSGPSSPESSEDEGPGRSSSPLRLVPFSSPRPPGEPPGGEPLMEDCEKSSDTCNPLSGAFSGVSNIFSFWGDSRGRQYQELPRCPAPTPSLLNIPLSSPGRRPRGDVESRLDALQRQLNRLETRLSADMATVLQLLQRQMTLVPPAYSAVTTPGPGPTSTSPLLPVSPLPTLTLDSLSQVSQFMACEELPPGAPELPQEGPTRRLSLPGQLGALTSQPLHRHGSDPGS
row,Compound,"hERG current change (%, negative = inhibition) at 10uM [%]"
1,COc1cc(NC(=O)COC(=O)CO/N=C(\C)c2ccc3c(c2)OCO3)cc(OC)c1,14.6
2,COc1ccc2cnn(-c3ccc(OC(F)(F)Cl)cc3)c(=O)c2c1OC,6.28
3,COc1cc(C(=O)COC(=O)C2CCN(c3ccc(C(F)(F)F)cn3)CC2)ccc1OC(F)F,-59.1
4,O=C(NCCCN1CCOCC1)c1ccc(N2CCCC2)c([N+](=O)[O-])c1,-16.8
5,CCOc1cc(/C=N/NC(=O)CSc2cccc3cccnc23)ccc1O,9.6
6,Cc1[nH]c(C)c(S(=O)(=O)N2CCN(c3cccc(C(F)(F)F)c3)CC2)c1C(=O)N1CCCCC1,-1.72
7,Cc1cc(C(=O)NCC(=O)OCC(=O)N(C(C)C)C(C)C)ccc1[N+](=O)[O-],10.6
8,Cc1nc2ccc(S(=O)(=O)NCC(=O)N3CCN(c4ccccc4)CC3)cc2s1,-1.33
9,Cc1ccc(CCNC(=O)CN2C(=O)COc3ccc(S(=O)(=O)N4CCC(C)CC4)cc32)cc1,8.66
10,COc1cc(OC)cc(C(=O)Nc2cccc(NC(=O)c3ccccc3)c2)c1,-27.3
11,O=C(COc1ccccc1C(=O)NCC1CCCO1)Nc1ccc(Cl)cc1Cl (centres unmarked),-14
12,COc1ccc(CSC2=NCCN2)cc1Cl.Cl,-18.2
13,COc1ccc(N2CCc3c(C)nc(SC)nc32)cc1,3.4
14,COc1ccccc1Nc1nc(N)nc(CN2CCCCCC2)n1,-57.7
15,O=C(C1=NN[C@@H]2C(=O)N(c3cccc(F)c3)C(=O)[C@H]12)C(c1ccccc1)c1ccccc1,-19.2
16,CCN(CC)c1ccc(NC(=O)COC(=O)COc2ccccc2[N+](=O)[O-])cc1,3.42
17,COc1ccc([C@H]2[C@@H](C#N)[C@H](C#N)N3CCCN23)cc1,14.2
18,CCOCCCn1c(=NC(=O)c2cccs2)c(C#N)cc2c(=O)n3ccccc3nc21,-76.9
19,CCOC(=O)C1CCN(CC(C)(C)NS(=O)(=O)c2ccc(Cl)cc2)CC1,-1.75

row,Compound,"hERG current change (%, negative = inhibition) at 10uM [%]"
1,COc1cccc(OCc2cc(C(=O)N3CCN(c4ccccc4OC)CC3)no2)c1,6.19
2,O=C(O)c1cccc(N2C(=O)c3cc4cccc(Br)c4cc3C2=O)c1,18.4
3,CCOc1ccc(C(C(=O)Nc2ccc(F)cc2)N(C(=O)Cn2nnc3ccccc32)C2CC2)cc1 (centres unmarked),-50.3
4,COC(=O)CSc1ccsc1C(=O)O,5.72
5,COc1ccc(C(=O)N(c2ccc(C)cc2)C2C=CS(=O)(=O)C2)cc1OC (centres unmarked),9.79
6,CCN1CCN(C(=O)/C=C/c2ccc(C)cc2)CC1,-23.1
7,O=C1NCCCC1C(=O)N/N=C/c1ccccc1 (centres unmarked),-4.35
8,Cc1ccc(-c2cc(C(=O)N3CCN(C4CCS(=O)(=O)C4)CC3)c3ccccc3n2)cc1 (centres unmarked),-60.7
9,CCCN(CC(=O)Nc1ccccc1C)C(=O)Cc1c(C)nc2ccccc2c1C,-77.4
10,CC(C)CCN1CCN(Cc2cccc3nonc23)CC1CCO (centres unmarked),-16.7
11,Cn1c(NCc2ccco2)nc2ccccc21,-10.2
12,COc1cccc(NC(=O)C(c2ccccc2)N2CCNC(=O)C2)c1 (centres unmarked),-7.23
13,O=C(c1cccc(F)c1)N1CCC2(CC1)NCCc1[nH]cnc12,6.92
14,CCOC(=O)C1CCN(CCC(=O)Nc2cccc(Cl)c2)CC1,-67.1
15,CC(=O)Nc1nnc(COc2ccc(Cl)cc2)s1,30.7
16,O=C(O)CCCC(=O)NCc1ccccn1,11.1
17,O=C(NCc1ccccc1)c1onc(CSc2ccc(F)cc2)c1C(=O)NCCCN1CCOCC1,-73.9
18,O=C(O)CC1SC(N/N=C/c2ccc(Br)cc2)NC1=O (centres unmarked),6.6
19,O=C(NCCc1nc2ccccc2[nH]1)/C(=C/c1ccco1)NC(=O)c1ccc(Br)o1,-63.2

row,Compound,"hERG current change (%, negative = inhibition) at 10uM [%]"
1,COc1cccc(-c2csc(/C(C#N)=C/Nc3cc4oc5ccccc5c4cc3OC)n2)c1,12.8
2,Cc1onc(-c2ccccc2Cl)c1C(=O)O/N=C(\N)c1ccc([N+](=O)[O-])o1,-43.6
3,Nc1nc2ncc(C(=O)c3cc(F)ccc3O)cc2s1,-0.22
4,CCc1ccc(NC(=O)COn2nnc3ccc(S(=O)(=O)N(C)C)cc32)cc1,-29.1
5,COc1cc(OC)c(OC)cc1/C=C(\C#N)C(=O)NCc1cccs1,20.6
6,CCOc1ccc(S(=O)(=O)N2CCc3ccccc3C2)cc1,9.5
7,O=C1C(C=NCCCn2ccnc2)=C(O)c2ccccc21,-8.86
8,O=C(C1CCCN(S(=O)(=O)c2ccc(F)cc2)C1)N1CCCCCC1 (centres unmarked),-24
9,CCCN=C1CC(C)(C)CC(=O)/C1=C(/O)CCCN1C(=O)c2ccccc2C1=O,-11.4
10,Cc1ccccc1-n1nc(C)c2cc(C(=O)NCc3cccnc3)sc21,-31
11,COc1ccc(N2CCN(C(CNC(=O)OCc3ccccc3)c3ccco3)CC2)cc1 (centres unmarked),-27.4
12,CN1C2CCC1CC(NC(=O)c1cc(Cl)cc3[nH]cnc13)C2 (centres unmarked),4.12
13,COc1ccc(CN2CCN(Cc3cccc4nonc34)CC2CCO)c(C)c1C (centres unmarked),-68.3
14,Cc1sc2cc3c(c(C(=O)c4ccccc4)[n+]2c1C)-c1cccc2cccc-3c12.[Br-],-77.1
15,Cc1cc(NC(=O)c2nn3cccnc3c2Cl)no1,6.12
16,NS(=O)(=O)c1ccc(CCNC(=O)CSc2nc3ccccc3c(=O)n2CCC(=O)N2CCCCC2)cc1,19.8
17,O=C(NC1CCCc2ccccc21)c1ccc(Br)cc1 (centres unmarked),-7.78
18,COc1ccc(/C=C/C(=O)OCC(=O)Nc2c(C)cccc2C)cc1,12.5

# Reference: publication PMC4336329 (PLoS ONE, 2015)
